# Only some compounds are listed: those with a hit (about 3.1% of all), similar ones and a draw of the others.
# TROY NFkB inh: inhibitors of TROY-driven NF-kB signaling, primary screen, Q293 LMP1-TROYcd cells, NF-kB luciferase, uHTS; Q293 LMP1-TROYcd NF-kB luciferase reporter, 4 h; inhibition, % at 10 µM; actives 0.98% (n = 360,000); AID 1347056, 2019;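 active = compounds whose plate-normalised and pattern-corrected inhibition of the luciferase reporter signal at the single screening dose is 50% or more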
# EWS-Fli block: EWS/Fli-driven NR0B1 reporter inhibitors, primary screen, A673 cells, NR0B1 luciferase, luminescence, MLPCN library | AID 651661, 2012 | viability-normalised | actives 0.67% (n = 350,000) | inhibition, % at 12.6 µM;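 active = mean inhibition of at least 50% after viability correction, with every replicate also passing that limit; inconclusive = mean reaches 50% but only one of two replicates passes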;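 also: firefly luciferase signal divided by Alamar Blue viability fluorescence both relative to DMSO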
# LGR2 antag: inhibitors of bursicon-induced LGR2 CRE-luciferase signal, primary screen, cell-based, HEK293, CRE-luciferase reporter, bursicon stimulation | bursicon-stimulated, 4 h | inhibition, % at 9.99 µM | actives 0.35% (n = 380,000) | AID 720647, 2013;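 active = drop in luminescence signal, shown as inhibition above about 50% in the replicate tests, limit read from the data, passing the limit was not always enough; inconclusive = probably only some replicates passing the limit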;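 also: agonist challenge used bursicon conditioned medium at about half maximal strength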
# PAX8 reporter: inhibitors of PAX8-driven TPO luciferase reporter, primary screen, RMG-I cells, single concentration. SteadyGlo, 24 h. AID 652154, 2013. actives 1.2% (n = 360,000). inhibition, % at 12.6 µM;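 active = mean replicate inhibition at least 60% with every replicate also reaching 60%; inconclusive = only one of the two criteria is met; inactive = mean below 60% and not all replicates reaching 60%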;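 also: luciferase light reporting Pax8 driven TPO promoter activity; plate controls were median of neutral control wells for no effect and mitoxantrone controls for full effect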
# LMP1 NFkB inh: EBV LMP1-driven NF-kappaB luciferase reporter inhibitors, primary screen, cell-based, luminescence, single point; AID 504558, 2011; LMP1-induced NF-kappaB luciferase reporter cells; inhibition, % at 12.5 µM; actives 0.69% (n = 350,000); in the data active = inhibition above about 41%; inconclusive = no clear call, values can overlap the other calls;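 also: 0% = neutral control wells and 100% = reference inhibitor control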
# TWEAK-Fn14 inh: inhibitors of TWEAK-Fn14 signaling, primary screen, luciferase reporter cells, uHTS; TWEAK-stimulated Fn14 reporter cells, luciferase luminescence, 8 h; inhibition, % at 10 µM; actives 2% (n = 360,000); AID 1159606, 2016; in the data active = inhibition above about 50%
# * marks the source's active call; other numbers are inactive results; ? = inconclusive; . = no result given.
SMILES,TROY NFkB inh,EWS-Fli block,LGR2 antag,PAX8 reporter,LMP1 NFkB inh,TWEAK-Fn14 inh
COc1ccc(S(=O)(=O)Nc2ccc3c(c2)C(=O)N([C@@H](C)CO)C[C@H](C)[C@H](CN(C)C(=O)Nc2cccc4ccccc24)OCCCC[C@@H](C)O3)cc1,.,.,6.4,3.6,.,.
C[C@@H]1CCCCO[C@@H](CN(C)Cc2ccc(C(F)(F)F)cc2)[C@@H](C)CN([C@@H](C)CO)C(=O)c2cc(NS(=O)(=O)c3cccs3)ccc2O1,.,3.4,4.4,?,.,.
COc1cc2c(c(OC)c1OC)-c1ccc(NC(=O)c3ccccc3)c(=O)cc1[C@@H](NC(C)=O)CC2,-18.2,53.9*,12.7,59.9,-1.0,18.2
COc1ccc2c(/C=C/c3cc[n+](C)cc3)c[nH]c2c1,11.7,33.2,16.7,36.5,2.4,30.8
O=C(NCc1ccccc1)c1c(Cl)nc(Cl)c(Cl)c1Cl,65.7*,38.4,16.9,23.9,81.0*,92.7*
COc1ccc(NC(=O)N(C)C[C@@H]2Oc3cc(C#CCC(C)C)ccc3S(=O)(=O)N([C@H](C)CO)C[C@@H]2C)cc1,.,-8.2,11.0,59.1,.,.
O=c1oc(-c2ccco2)nc2c1cnn2-c1ccccc1,14.8,.,.,.,-2.4,11.5
CNC[C@@H]1OCCCC[C@H](C)Oc2ccc(NC(=O)C3CCCCC3)cc2C(=O)N([C@@H](C)CO)C[C@@H]1C,.,-2.1,-12.2,25.7,.,.
C[C@@H]1CN([C@@H](C)CO)C(=O)Cc2cc(NC(=O)Nc3ccc(C(F)(F)F)cc3)ccc2O[C@@H]1CN(C)C(=O)NC1CCCCC1,.,58.5*,10.1,24.7,.,.
CCc1ccc(C(=O)COC(=O)c2cc([N+](=O)[O-])ccc2N2CCOCC2)cc1,-10.0,?,-3.2,37.1,9.7,5.3
Nc1ccc2nc(-c3ccccc3)c(-c3ccccc3)nc2c1,1.3,13.6,-10.8,7.7,-23.1,12.2
C[C@@H]1CCCCO[C@@H](CN(C)CC2CCCCC2)[C@@H](C)CN([C@@H](C)CO)C(=O)c2cc(NC(=O)Nc3cccc4ccccc34)ccc2O1,.,77.0*,7.2,-4.0,.,.
O=C(CN(C(=O)c1ccccc1Cl)C1CCCCC1)Nc1ccc(Cl)c([N+](=O)[O-])c1,10.4,.,.,.,-4.7,40.3
CC(C)NC(=O)N(C)C[C@H]1OCCCC[C@@H](C)Oc2ccc(NC(=O)c3ccncc3)cc2C(=O)N([C@H](C)CO)C[C@H]1C,.,-6.8,1.5,-7.9,.,.
CN1CCN(C(=O)C[C@@H]2C[C@H]3c4cc(NC(=O)CC5CC5)ccc4O[C@H]3[C@@H](CO)O2)CC1,.,-5.8,2.0,.,.,.
Cc1cnc2c(c1)C(=O)c1ccccc1-2,10.3,-22.8,-15.2,-0.5,-3.3,12.7
CC(=O)N1c2ccccc2N(Cc2ccc(C)cc2C)C(=O)C1(C)C,8.1,54.0*,-21.6,26.5,11.2,23.9
Fc1ccccc1C1CC(c2ccco2)=Nc2ccccc2S1 (stereo not drawn),42.9,-40.9,-51.5,-107.6,-45.6,53.1*
CCCCOC(=O)NC1CCc2cc(OC)c(OC)c(OC)c2-c2ccc(SC)c(=O)cc21 (stereo not drawn),-8.7,55.0*,-2.3,79.0*,0.0,-2.3
O=C(/C=C/c1ccccc1)Nc1nc(-c2ccncc2)cs1,52.7*,-16.0,-5.9,7.3,14.3,30.3
Cc1ccc(/C=C2\SC(=S)N(CCCC(=O)Nc3cc(C)on3)C2=O)cc1,23.5,.,14.4,10.0,16.6,72.6*
C[C@H]1CN([C@@H](C)CO)C(=O)c2cccc(NC(=O)c3nc4ccccc4s3)c2O[C@@H]1CN(C)Cc1ccc(C(=O)Nc2ccccc2N)cc1,.,-8.5,-2.0,.,.,.
NC(N)=N/N=C/c1ccc(OCc2ccccc2)c(OCc2ccccc2)c1,16.1,29.3,14.6,-3.0,-24.3,-11.5
COC(=O)C(CC#Cc1ccc2c(c1)[C@]1(C(=O)N2)[C@H](c2ccc(OCCO)cc2)N2[C@H](c3ccccc3)[C@H](c3ccccc3)OC(=O)[C@H]2[C@@H]1C(=O)NC[C@H](O)c1ccccc1)C(=O)OC,.,44.0,.,1.1,.,.
CCOC(=O)CN1C(=O)SC(CC(=O)Nc2nccs2)C1=O (stereo not drawn),.,.,.,.,-5.3,67.5*
SMILES,TROY NFkB inh,EWS-Fli block,LGR2 antag,PAX8 reporter,LMP1 NFkB inh,TWEAK-Fn14 inh
COc1ccccc1C=NN=C(N)C(N)=NN=Cc1ccccc1OC,1.6,-13.1,0.5,-3.4,6.2,7.5
CCOc1ccccc1NC(=O)/C(C#N)=C/c1c(C)nn(-c2ccc(F)cc2)c1Cl,4.8,0.0,-9.4,5.9,3.0,-39.7
Oc1ccc(/C=N\Nc2cc(N3CCOCC3)nc(N3CCOCC3)n2)c(O)c1,-36.9,-3.8,29.3,87.2*,0.3,-36.8
Cc1nc(SCC(=O)c2ccc(F)c(F)c2)[nH]c(=O)c1Oc1ccc(Cl)cc1,53.4*,5.3,7.3,9.8,0.5,-18.7
Cc1ccccc1NC(=S)NN1CCN(C)CC1,.,.,.,.,-2.4,73.9*
COc1cccc(-c2noc(-c3ccc4c(c3)OCO4)n2)c1,9.2,43.5,36.3,-114.2,-2.4,53.1*
c1ccc(-c2noc(-c3ccco3)n2)nc1,-15.7,.,.,-49.7,4.4,53.4*
COC(=O)C[C@@H]1CC[C@H]2[C@@H](COc3ccc(NC(=O)Nc4ccc(C#N)cc4)cc3C(=O)N2C)O1,.,13.4,-5.7,2.9,.,.
C[C@@H]1CCCCO[C@@H](CN(C)Cc2ccc(C(=O)Nc3ccccc3N)cc2)[C@@H](C)CN([C@H](C)CO)C(=O)c2cc(NC(=O)C3CCCCC3)ccc2O1,.,.,3.5,.,.,.
COC(=O)N=Nc1c(O)[nH]c2ccc(Br)cc12,2.3,6.0,-2.9,12.1,20.1,-24.2
Cc1ccc(C(c2c(NC(=O)c3ccco3)sc(C)c2C)N2CCOCC2)cc1 (stereo not drawn),37.8,11.6,27.8,14.6,-5.9,69.9*
CCC1(OC(=O)CN(C)C)C(=O)OCc2c1cc1n(c2=O)Cc2cc3c(N)cccc3nc2-1 (stereo not drawn),-9.0,.,.,.,76.2*,-31.2
CCOCC(=O)NC1CCc2cc(OC)c(OC)c(OC)c2-c2ccc(SC)c(=O)cc21 (stereo not drawn),9.0,?,11.3,86.4*,-3.8,22.6

# Source: PubChem BioAssay
